Screening data from PubChem.
Hits are enriched below; roughly 19% of the tested compounds scored in any of these assays.
DT40 TDP1 no CPT – qHTS for Inhibitors of human tyrosyl-DNA phosphodiesterase 1 (TDP1): qHTS in cells in absence of CPT. DT40 Tdp1-/- hTDP1 cells, no CPT, ATP luminescence, 48 h. Potency, µM (highest dose often 46.2 µM), inactives show at the top dose activity change, negative = growth inhibition, usual class: inhibitors. hit rate 15% among 420,000. AID 686978, 2013; further: potency means the concentration at half of the fitted maximal effect; on the % scale 0 is the no-effect control and ±100 the full control effect; nearly all actives have a fitted effect of over 55% in size
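Compound effects on proliferation are scored in DT40 Tdp1-/-;hTDP1 cells in the absence of CPT. ATP levels (CellTiter-Glo luminescence) are recorded after a ≥48 hr, 37 °C incubation.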
BCR signal inh – qHTS Assay to Find Inhibitors of Chronic Active B-Cell Receptor Signaling. ABC-DLBCL IkBa-CBG/CBR reporter, luminescence ratio, 4 h. hit rate 0.05% among 340,000. Potency, µM (titrated, usually from 46.1 µM), without a hit: top-dose activity change, negative = inhibition, usual class: inhibitors; active means well fitted inhibition curve with a large enough effect in the signal ratio, with a control signal flat, not every such curve was filed as active; inconclusive means small, poorly fitted or top-dose-only effect, or effect the other way, or a change in a side signal; the % refers to the signal ratio;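 further: potency means the concentration at half of the fitted maximal effect; plate controls were basal doxycycline-induced cells for no effect and cells given 10 µM MG132 for full effect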
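TMD8 ABC-DLBCL cells carrying doxycycline-inducible green luciferase fused to IkappaBalpha plus unfused red luciferase were exposed to compounds (up to 46 uM) for 4 hrs at 37C. Activity came from the overlap-corrected green/red luminescence ratio.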
DT40 TDP1 CPT – qHTS for Inhibitors of human tyrosyl-DNA phosphodiesterase 1 (TDP1): qHTS in cells in presence of CPT | hit rate 12% among 420,000 | chicken DT40 Tdp1-/-;hTDP1 cells + 20 nM CPT, ATP luminescence, 48 h | Potency, µM (doses to about 46.2 µM), without a hit: top-dose activity change, negative = growth inhibition, most hits filed as inhibitors; further: potency means the concentration at half of the fitted maximal effect; on the % scale 0 is the no-effect control and ±100 the full control effect; nearly all actives have a fitted effect of over 55% in size
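Cell growth measured by CellTiter-Glo luminescence after a minimum 48 h, 37 C compound exposure with 20 nM CPT in Tdp1-knockout DT40 cells stably expressing hTDP1, seeded 400/well; qHTS titration format.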
MCF10A rerep – A quantitative high throughput screen for small molecules that induce DNA re-replication in MCF 10a normal breast cells; MCF 10A DNA re-replication, Hoechst nuclear intensity, 48 h; Potency, µM (doses to about 46.1 µM), for the others: at the highest dose activity, positive = re-replication, hits mostly activators; AID 624296, 2012; hit rate 2.9% among 350,000; further: potency means the concentration at half of the fitted maximal effect; % of control where 0% means no effect; nearly all actives have a fitted effect of over 50% in size
IL-1B inflam inh – qHTS for Inhibitors of Inflammasome Signaling: IL-1-beta AlphaLISA Primary Screen; THP-1 LPS/ATP IL-1B secretion, AlphaLISA, 16 h; active compounds read low; activity change, % at 57.5 µM; hit rate 4.7% among 360,000; in the data active means activity change below about -50%; inconclusive means mostly about -30% to -49%; further: on the % scale 0 is the no-effect control and ±100 the full control effect
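Secreted IL-1B measured by AlphaLISA bead assay after 16 h compound exposure of THP-1 cells; compounds (final up to 57.5 uM) added 1 h before LPS (250 ng/mL) and ATP (1.25 mM) stimulation; lower signal means less secretion.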
SW480 rerep – A quantitative high throughput screen for small molecules that induce DNA re-replication in SW480 colon adenocarcinoma cells. Potency, µM (doses to about 46.1 µM), for the others: at the highest dose re-replication activation, hits mostly activators. hit rate 1.8% among 340,000. SW480 DNA re-replication, Hoechst DNA content imaging, 48 h; further: potency means the concentration at half of the fitted maximal effect; % of control where 0% means no effect; nearly all actives have a fitted effect of over 55% in size
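Quantitative HTS format with DMSO vehicle controls; 48 hr drug incubation at 37 C, then 40 min Hoechst staining and scanning imager measurement at 405 nm excitation.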
* marks the source's active call; other numbers are inactive results; ? = inconclusive; . = no result given; [ ] = dose if it differs, or a comment. Unless noted, the call rests on the fitted dose curve; in most records, active means well fitted curve in the direction sought with a large enough effect; inconclusive means small, poorly fitted or top-dose-only effect, or another doubt; inactive means no such curve, though single readings can be large; an effect the other way counts as inactive or inconclusive.

SMILES	DT40 TDP1 no CPT	BCR signal inh	DT40 TDP1 CPT	MCF10A rerep	IL-1B inflam inh	SW480 rerep
Cc1cc(Br)ccc1NC(=O)c1cn(C2CCCC2)c(=O)c2c1c1ccccc1n2C	?	.	-27%	.	.	.
CCOC(=O)C1(S(=O)(=O)c2ccc(Cl)cc2)CCN(Cc2ccc(Cl)cc2)CC1	18µM*	16%	16µM*	20%	-29	?
CCOc1ccc(C(C(=O)NCC2CCCO2)N(Cc2cccs2)C(=O)c2snc(C(N)=O)c2N)cc1 (configuration not stated)	9.2µM*	8%	23µM*	9%	9	0%
Cc1noc(C)c1C(=O)N1CCC2(CCN(Cc3ccccc3)CC2)CC1	14%	.	8%	.	.	.
COC(=O)c1ccc(NC(=O)N2CCN(Cc3cc(=O)n4nc(-c5ccc(C)cc5)sc4n3)CC2)cc1	-10%	.	-1%	.	.	.
CCCc1nnc(NC(=O)CSc2nc3ccccc3[nH]2)s1	?	10%	?	5%	-109*	?
CC1Cc2ccccc2N1C(=O)COC(=O)c1c2c(nc3ccccc13)CCCCC2 (configuration not stated)	12µM*	6%	8.2µM*	21µM*	?	?
O=C(C1CCCN(c2ncnc3c2nc2n3CCCCC2)C1)N1CCN(c2cccc(Cl)c2)CC1 (configuration not stated)	18µM*	?	23µM*	?	?	-33%
COCCCn1c2nc3ccccc3nc2c2c(=O)n(-c3ccccc3OC)cnc21	-29%	-12%	?	-1%	0	-6%
CCN1CCN(CC(=O)Nc2cc(S(=O)(=O)N3CCCCC3)ccc2Cl)CC1	-10%	-3%	-25%	?	-12	-10%
Cc1cc(C(O)c2ncc(-c3cccc(F)c3)[nH]2)ccc1F (configuration not stated)	-25%	.	-7%	.	2	.
O=C(NCc1ccc(F)cc1)c1cc(C2CCCN(C(=O)C3CCCCC3)C2)on1 (configuration not stated)	?	.	26µM*	.	-16	.
CC1CN(C(=O)N2CCC(C(=O)NCCCc3ccccc3)CC2)c2cc(Cl)ccc2O1 (configuration not stated)	13µM*	.	18µM*	.	.	.
COc1ccc(/C=N/Nc2cc(C)nc3ccc(Br)cc23)cc1	8.2µM*	?	?	12µM*	-101*	16µM*
C/C(=N/NC(=O)CNC(=O)c1cccnc1)c1ccc(Cl)c(Cl)c1	3%	-4%	-10%	-1%	?	0%
Cc1nc(-c2ccc(S(=O)(=O)N3CCN(Cc4ccccc4)CC3)s2)cs1	9.2µM*	0%	?	11%	-20	-1%
Cc1ccc(NC(=O)C2CCCN2C(=O)OC(C)(C)C)cc1C (configuration not stated)	8%	-1%	-18%	3%	20	-2%
Cc1ccc2c(=O)cc(C(=O)Nc3ccc(S(=O)(=O)N(C)c4ccccc4)cc3)oc2c1C	-6%	.	2%	.	.	.
Cc1nnc(C)c2c(C)n(-c3ccc(Cl)c(N)c3)c(C)c12	?	3%	?	?	-9	8%
O=C(CSc1ccc(Cl)cc1)Nc1ccc(-c2nc3ccccc3[nH]2)cc1	8.2µM*	5%	12µM*	21µM*	-11	?
CCCCN1C(=O)/C(=C/C=C2/CC(C)(C)CN2C)SC1=S	?	?	?	?	-59*	-3%
CCCCC(=O)N(C)c1c(CC)nc2c(OCC=C(C)C)cccn12	21µM*	.	?	.	41	.
COC(=O)/C=C/c1ccc(OC(=O)c2ccncc2)cc1	-9%	2%	-8%	11%	0	-3%
CCOC(=O)C(Cc1cc(N)c(Oc2ccc(OC)cc2)c(N)c1)NC(C)=O (configuration not stated)	-26%	.	-3%	3%	13	0%
